± gives the standard deviation.
What was measured:
Conditions in all cases: modulator concentration 10 µM
[1] = system: RAW-Dual (murine macrophage reporter line); experiment: NF-kB reporter (SEAP) activity fold change vs agonist alone; higher = enhanced NF-kB activity
In short: (§1)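 Overnight stimulation with a PRR agonist followed pre-incubation for 1 hour at 37 °C with compound at 10 μM final. This was done in RAW-Dual murine macrophage reporter cells seeded at 50 000 per well in 384-well plates. NF-κB (SEAP, QUANTI-Blue absorbance at 620 nm) and IRF (Lucia luciferase, QUANTI-Luc luminescence) were read from the supernatant. Each reporter's fold change relative to the mean agonist-only control on the same plate was averaged over replicate plates.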

[2] = system: RAW-Dual (murine macrophage reporter line); experiment: IRF reporter (Lucia luciferase) activity fold change vs agonist alone; higher = enhanced IRF activity
In short: as §1

[3] = system: RAW-Dual (murine macrophage reporter line); experiment: viability score (confluency relative to resting cells, overnight) (fraction); higher = more viable, active = viable (0.7 or more)
In short: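 Confluency was the readout: RAW-Dual macrophages were imaged with IncuCyte after an overnight exposure to compound at 10 μM final. IncuCyte software produced two masks over all imaged wells. The viability score expresses confluency against resting cells, and both masks had to exceed 70% of resting cells for a compound to meet the cutoff.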

[4] = agonist: CpG ODN 1826 0.5 ug/mL

Structure (SMILES)	NF-kB reporter [1, 4]	NF-kB reporter ([1]; agonist: LPS 0.1 ug/mL)	NF-kB reporter ([1]; agonist: MPLA […])	IRF reporter ([2]; agonist: 3'3'-cGAMP 10 ug/mL)	IRF reporter ([2]; agonist: LPS 0.1 ug/mL)	IRF reporter ([2]; agonist: MPLA […])	viability score [3]
O=C(CN(CCc1ccccc1)S(=O)(=O)c1ccc(Cl)cc1)NCc1ccncc1	1.03 ± 0.19	0.976 ± 0.076	0.941 ± 0.12	0.954 ± 0.025	1.17 ± 0.11	1.16 ± 0.26	1.01 (active)
N#CC(=Cc1cn(Cc2ccccc2Cl)c2ccccc12)c1nn(CCO)c(N)c1C#N	0.919 ± 0.077	0.959 ± 0.053	0.91 ± 0.058	0.909 ± 0.063	1.18 ± 0.17	0.936 ± 0.058	1.02 (active)
C[C@@H]1COC(Nc2ccc3ncnc(Nc4ccc(OCc5nccs5)c(Cl)c4)c3c2)=N1	0.381 ± 0.07	0.881 ± 0.17	0.84 ± 0.065	0.186 ± 0.023	0.833 ± 0.2	1.27 ± 0.23	0.595 (inactive)
CCN(CC)c1ccc(NC(=O)C(C)(C)C)cc1	0.969 ± 0.075	1.02 ± 0.075	0.98 ± 0.12	0.901 ± 0.074	1.22 ± 0.17	1.36 ± 0.25	1.04 (active)
CC1CCC2C(C)(C)C3CC12CCC3(C)O (centres undefined)	1.04 ± 0.081	0.883 ± 0.11	0.965 ± 0.094	0.999 ± 0.052	1.15 ± 0.16	1.25 ± 0.23	1.05 (active)
CNC(C)CCC=C(C)C.CNC(C)CCC=C(C)C (centres undefined) [Prestw-1023]	1.07 ± 0.082	0.976 ± 0.12	1.01 ± 0.16	1 ± 0.047	1.17 ± 0.16	1.23 ± 0.28	1.04 (active)
CCCc1cc(=O)[nH]c(=S)[nH]1	1.37 ± 0.11	1.07 ± 0.05	1.3 ± 0.11	0.611 ± 0.028	1.03 ± 0.082	0.903 ± 0.076	1.02 (active)
COc1ccc(C2Nc3ccc(C(=O)c4ccccc4)cc3NC3=C2C(=O)CCC3)c(OC)c1 (centres undefined)	0.77 ± 0.06	0.844 ± 0.04	1.08 ± 0.095	0.933 ± 0.047	1.41 ± 0.11	1.58 ± 0.17	1.01 (active)
Cc1cccc(OCCCSc2nc3ccccc3[nH]2)c1	0.919 ± 0.076	0.973 ± 0.11	1.14 ± 0.11	0.671 ± 0.021	1.28 ± 0.21	1.39 ± 0.24	0.949 (active)
COc1cc(Cl)cc(C=NNC(=O)c2cc(C)n[nH]2)c1O	1.16 ± 0.09	0.793 ± 0.038	0.943 ± 0.082	0.785 ± 0.066	1.46 ± 0.088	1.62 ± 0.14	0.968 (active)
Cc1c(NC(=S)NC(=O)c2ccccc2[N+](=O)[O-])cccc1-c1nc2ccccc2o1	0.898 ± 0.074	1 ± 0.073	1.05 ± 0.11	0.649 ± 0.093	1.04 ± 0.15	1.07 ± 0.31	1 (active)
COc1ccc([C@H]2CNC(=O)C2)cc1OC1CCCC1	2.61 ± 0.4	2.21 ± 0.38	1.9 ± 0.14	0.902 ± 0.039	1.03 ± 0.22	1.41 ± 0.15	0.982 (active)
CCOc1ccccc1NC(=O)NCCc1csc(-n2nc(C)cc2C)n1	0.996 ± 0.069	1.14 ± 0.096	0.797 ± 0.12	1.12 ± 0.085	0.983 ± 0.061	0.938 ± 0.41	1.01 (active)
O=C(Oc1ccc2ccccc2c1)c1ccccc1	0.981 ± 0.055	1.06 ± 0.11	1.04 ± 0.066	0.906 ± 0.06	1.27 ± 0.12	1.12 ± 0.11	0.975 (active)
CCCCC1=NC2(CCCC2)C(=O)N1Cc1ccc(-c2ccccc2-c2nnn[nH]2)cc1 [Prestw-1736]	1.21 ± 0.29	0.96 ± 0.057	0.952 ± 0.087	0.943 ± 0.034	1.22 ± 0.19	1.06 ± 0.18	1 (active)
Cc1ccc(C=Nc2ccc(-c3ccc(N=Cc4ccc(C)o4)c(C)c3)cc2C)o1	0.837 ± 0.066	0.984 ± 0.087	1.01 ± 0.053	0.773 ± 0.097	0.929 ± 0.041	0.894 ± 0.075	0.991 (active)
CCOC(=O)N1CCN(C(=O)CSc2ccc(-c3ccccc3)nn2)CC1	1.15 ± 0.086	1.05 ± 0.055	1.09 ± 0.06	0.931 ± 0.051	0.96 ± 0.1	0.906 ± 0.073	0.993 (active)
CCCC(C(=O)OCCN(CC)CC)(c1ccccc1)c1ccccc1.Cl	0.851 ± 0.066	0.924 ± 0.11	0.978 ± 0.084	0.972 ± 0.055	1.03 ± 0.27	1.03 ± 0.39	1.02 (active)
CCc1ccc(OCCSc2nc3ccccc3n2CCO)cc1	0.776 ± 0.075	1.08 ± 0.07	0.927 ± 0.073	0.986 ± 0.03	1.33 ± 0.15	1.13 ± 0.09	1.01 (active)
O=c1[nH]cnc2scc(-c3ccc(Br)cc3)c12	0.924 ± 0.067	1.08 ± 0.073	1.03 ± 0.061	1.14 ± 0.042	1.65 ± 0.13	1.29 ± 0.16	0.975 (active)
COc1ccc(C=Nc2ccc(OC(C)=O)cc2)cc1	0.738 ± 0.16	1.11 ± 0.16	1.03 ± 0.11	0.588 ± 0.029	1.34 ± 0.13	1.23 ± 0.15	1 (active)
CC12CC3CC(C)(C1)CC(N)(C3)C2.Cl	0.831 ± 0.1	0.892 ± 0.086	0.855 ± 0.074	1.24 ± 0.056	1.2 ± 0.099	1.14 ± 0.095	0.978 (active)
Clc1ccc(C=NNc2cc(N3CCCC3)nc(N3CCCC3)n2)c(Cl)c1	0.988 ± 0.076	0.983 ± 0.081	0.987 ± 0.1	0.99 ± 0.062	1.21 ± 0.15	1.31 ± 0.25	1.04 (active)
Cc1cccc(CS(=O)(=O)N2CCC(S(=O)(=O)c3nccn3C)CC2)c1	1.04 ± 0.078	1.02 ± 0.082	0.983 ± 0.038	1.04 ± 0.088	0.979 ± 0.089	1.05 ± 0.12	0.998 (active)
CCC(CNC(=O)Cc1c(F)cccc1Cl)(OC)c1ccccc1 (centres undefined)	0.854 ± 0.06	0.911 ± 0.091	1.06 ± 0.062	0.955 ± 0.074	1.09 ± 0.2	1.17 ± 0.37	0.825 (active)
Fc1ccc(Oc2nc(Nc3cccc(Cl)c3)nc(N3CCOCC3)n2)cc1	0.331 ± 0.028	1.33 ± 0.089	2.57 ± 0.15	0.757 ± 0.052	2.94 ± 0.22	2.19 ± 0.34	0.84 (active)
CC(=O)Nc1ccc(S(=O)(=O)N2CCC(Oc3nc(C)cc(C)n3)C2)cc1 (centres undefined)	1.13 ± 0.099	1.03 ± 0.078	0.969 ± 0.033	0.988 ± 0.063	0.987 ± 0.057	0.932 ± 0.15	0.998 (active)

Source: the supplement of paper PMC10646978
